Each structure is given as a SMILES string. Among all 310,000 compounds or so, about 1,500 (0.48%) were called active.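 How the source made its calls: active means initial fluorescence not abnormally high and integrated response B-score, plate-corrected, over 3 SD above library mean; inactive means the rest.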 What follows is part of a selection rich in actives, with near analogues and random picks from the rest. The source holds several records for some structures; these can differ, active in one and inactive in another.

High affinity choline transporter 1 (Homo sapiens), sequence (Q9GZV3 whole entry, looked up): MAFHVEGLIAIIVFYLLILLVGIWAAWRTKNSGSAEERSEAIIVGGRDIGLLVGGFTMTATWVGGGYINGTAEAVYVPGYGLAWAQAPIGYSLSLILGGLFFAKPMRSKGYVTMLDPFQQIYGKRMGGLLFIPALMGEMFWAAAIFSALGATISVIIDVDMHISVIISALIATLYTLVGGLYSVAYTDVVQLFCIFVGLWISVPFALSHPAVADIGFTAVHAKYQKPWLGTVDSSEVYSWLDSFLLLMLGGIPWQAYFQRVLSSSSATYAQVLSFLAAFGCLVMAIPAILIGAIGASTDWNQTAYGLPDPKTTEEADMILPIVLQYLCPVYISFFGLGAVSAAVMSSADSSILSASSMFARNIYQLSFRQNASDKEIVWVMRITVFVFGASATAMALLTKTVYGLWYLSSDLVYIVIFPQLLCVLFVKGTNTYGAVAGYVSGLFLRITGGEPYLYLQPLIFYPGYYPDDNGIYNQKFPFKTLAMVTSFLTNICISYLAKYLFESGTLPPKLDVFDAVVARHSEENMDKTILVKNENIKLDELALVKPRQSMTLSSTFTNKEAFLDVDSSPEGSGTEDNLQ

The test concerns the target High affinity choline transporter 1 (Homo sapiens) (UniProt Q9GZV3). Description: allosteric activators of human choline transporter – cell-based, membrane potential dye, choline EC20, primary screen (AID 488977). The following applies: CHT-expressing cells, at 10 µM, LV-AA mutant CHT in HEK293 cells; active compounds read high.
Regarding `COc1ccccc1C(=O)Nc1ccccc1C(=O)Nc1ccccc1`, the B-score entry is “inactive”.

Turning to `CCOc1ccc(C2c3[nH]c4ccccc4c3CCN2Cc2cccn2-c2ncccn2)cc1` (stereo not given), the B-score was 6.79 (active).

Consider `CC(OC(=O)CCCc1c[nH]c2ccccc12)C(=O)Nc1ccc(S(N)(=O)=O)cc1` (stereo not given), for which the B-score result was “inactive”.

With `Cc1cccn2c(=O)c3cc(C(=O)NCCN4CCOCC4)c(=N)n(Cc4cccnc4)c3nc12`, the B-score result is “inactive”.

Consider `CCOCCCNc1nc(-c2ccccc2)nc2ccccc12`, for which the B-score entry was “inactive”.

With `O=C(Nc1ncccc1O)c1ccc(C(=O)c2ccccc2)cc1`, the B-score result is “inactive”.

`COC(=O)c1ccc(SCc2ccccc2)nc1`: the B-score result was “inactive”.

Regarding `COc1ccc(/C=N/NC(=O)c2cc(-c3cccc(C)c3)nc3ccccc23)cc1O`, the B-score result was “inactive”.

Consider `COc1ccc(Cn2c(-c3ccc(Cl)cc3)c[n+]3ccccc23)cc1`, for which the B-score is 7.07 (active).

On to `CCCCCCCNC(=O)C1(CC2CC(c3cccc(Br)c3)=NO2)CCN(C(=O)c2cc(OCC)c(OCC)c(OCC)c2)CC1` (stereo not given), for which the B-score result is “inactive”.

With `CCCCOC(=O)Cn1c(=N)n(CCN(CC)CC)c2ccccc21`, the B-score entry was “inactive”.

Take `N=c1c2c3c(sc2ncn1N)CCCCC3`: the B-score result is “inactive”.

With `CC(C)c1nc2sc3c(c2c(=O)n1N)CC(C)(C)OC3`, the B-score result was “inactive”.

`CC1(C)Cc2c(sc3nc4n(c(=N)c23)CCCCC4)CO1`: the B-score was 7.43 (active).

For `COc1ccc(C(=O)NCC(c2ccco2)N2CCc3ccccc32)cc1OC` (stereo not given), the B-score entry was “inactive”.

Turning to `COc1cc2c(cc1OC)C(C(C)C)=NC(C)(C)C2`, the B-score entry is “inactive”.

Turning to `CCN1/C(=C/C(=S)Nc2ccccc2)Sc2ccccc21`, the B-score result is “inactive”.

As for `CCn1cc(S(=O)(=O)c2cccc(C)c2)c(=O)c2cc(F)c(N3CCN(C)CC3)cc21`, the B-score is 8.24 (active).

With `Cc1cc(/C=N/NC(=O)CC2(C)OCCO2)c(C)n1-c1ccc(Cl)c(Cl)c1`, the B-score entry was “inactive”.

`CN(Cc1ccccc1F)C(=O)C(Cc1ccccc1)NC(=O)c1ccccc1` (stereo not given): the B-score entry was “inactive”.

On to `O=C(Nc1ncccc1O)c1ccc(S(=O)(=O)N2CCCCCC2)cc1`, for which the B-score entry was “inactive”.

Turning to `O=C(Nc1ncccc1O)c1ccc(S(=O)(=O)N2CCCC2)cc1`, the B-score result was “inactive”.

Consider `O=C(NCCC1=CCCCC1)C1CCN(Cc2cnn(-c3ccccc3)c2-n2cccc2)CC1`, for which the B-score is 6.26 (active).

Take `Cc1c(CCOC(=O)c2cc([N+](=O)[O-])ccc2Cl)sc[n+]1CCCCS(=O)(=O)[O-]`: the B-score result is “inactive”.

Turning to `COc1ccc(S(=O)(=O)N2CCCCCC2)cc1C(=O)N(C)Cc1cccc(OC)c1OC`, the B-score entry is “inactive”.

As for `Cn1c(=O)[nH]c(=O)c2c1nc(N1CCN(CCO)CC1)n2CCSc1nc2ccccc2s1`, the B-score is 7.66 (active).

As for `O=C(Cc1ccc(S(=O)(=O)N2CCOCC2)s1)N1CCN(c2ccc(C(F)(F)F)cc2[N+](=O)[O-])CC1`, the B-score entry is “inactive”.

Take `COc1ccc(C2CC(c3ccc([N+](=O)[O-])cc3)=NN2C(C)=O)cc1` (stereo not given): the B-score result is “inactive”.

Regarding `Cc1ccc(OCCCn2c(=O)oc3ccccc32)cc1`, the B-score entry is “inactive”.

Regarding `CCN1C(=O)[C@H]2[C@@H](c3ccc(-c4ccc(OC)cc4)cc3)N[C@@](Cc3ccccc3)(C(=O)OC)[C@H]2C1=O`, the B-score result is “inactive”.

With `COc1ccccc1C(=O)NC(CCSC)C(=O)N1CCN(C/C=C/c2ccccc2)CC1` (stereo not given), the B-score entry was “inactive”.

As for `N#Cc1ccc(/C=C2\CCn3c2nc2cc(C(=O)O)ccc2c3=O)cc1`, the B-score is 6.78 (active).

Regarding `c1ccc2c(C[n+]3csc4ccccc43)cccc2c1`, the B-score result is “inactive”.

For `O=C(CCC1CCCCC1)Nc1cc(C(F)(F)F)ccc1N1CCOCC1`, the B-score result is “inactive”.

Turning to `CCN(CC)C(=O)N(CC)Cc1ccccc1`, the B-score result was “inactive”.

Take `CSc1ccccc1NC(=O)c1cnc2sc(C)cn2c1=O`: the B-score result is “inactive”.

Regarding `CN1CCN(c2cc3c(cc2F)c(=O)c(C(=O)O)cn3CCF)CC1`, the B-score result was “inactive”.

In the case of `CCOC(=O)c1cnc2sccn2c1=O`, the B-score entry is “inactive”.

Turning to `COc1ccccc1-c1nnc(-c2ccc(F)cc2)o1`, the B-score entry is “inactive”.

Take `CCN1C(=NCCc2cccnc2)N[C@@H](c2ccccc2)[C@H](C(=O)OC)[C@H]1C`: the B-score was 6.5 (active).

As to `COc1cnn(-c2ccc([N+](=O)[O-])cc2)c(=O)c1Cl`, the B-score result was “inactive”.

For `CCn1c(C)cc(=O)cc1-c1ccc(Cl)cc1`, the B-score result is “inactive”.

Turning to `O=C1c2ccccc2C(=O)c2c1cccc2N1CCN(C/C=C/c2ccccc2)CC1`, the B-score entry is “inactive”.

As to `C#CCOCCOCCOCCNc1nc(N2CCN(C(=O)CCCCCCCCCCNC(=O)[C@H]([C@@H](C)CC)n3cc(CCCCN=C(N)N)nn3)CC2)nc(N2CCN(C(=O)CCCCCCCCCCNC(=O)[C@H](CO)n3cc(CCCSC)nn3)CC2)n1`, the B-score result is “inactive”.

Consider `COc1ccc(CCNC(=O)C(=O)NCC2CCCN2S(=O)(=O)c2cccs2)cc1OC` (stereo not given), for which the B-score result was “inactive”.

For the molecule `CCN1/C(=C\c2ccc3ccccc3[n+]2CC)Sc2cc(C)ccc21`, the B-score entry was “inactive”.

Take `CCOC(=O)c1cn(CC)c2cc(F)c(F)cc2c1=O`: the B-score was 7.03 (active).

Take `COc1cc(C(=O)N(C)Cc2cccc(OC)c2OC)ccc1OCC(=O)Nc1cccc(C(F)(F)F)c1`: the B-score entry is “inactive”.

Turning to `Cc1cccn2c(=O)c3cc(C#N)c(=O)n(CCCN4CCOCC4)c3nc12`, the B-score is 7.22 (active).

Consider `Cc1cccc(-c2nc(Nc3ccc(O)cc3)c3ccccc3n2)c1`, for which the B-score result is “inactive”.

Turning to `COc1ccc(C(=O)CN(C(=O)c2ccc(Cl)cc2)N2C(=O)c3ccccc3C2=O)cc1`, the B-score result is “inactive”.

Consider `c1ccc(Nc2nc(N3CCOCC3)c3ccccc3n2)cc1`, for which the B-score result is “inactive”.

`CCn1cc(C(=O)NCCO)c(=O)c2cc(F)c(N3CCN(C)CC3)cc21`: the B-score entry is “inactive”.

Consider `Cc1ccc(C(=O)C[n+]2cc(-c3ccccc3)n3c2CCCCC3)cc1`, for which the B-score was 7.44 (active) and the result was inactive.

Consider `Cc1ccc(C(=O)c2ccc(N3CCN(C)CC3)c([N+](=O)[O-])c2)cc1`, for which the B-score was 6.4 (active).

Turning to `CN(C(=O)c1cc2c(=O)n3ccccc3nc2s1)C1CCCCC1`, the B-score entry is “inactive”.

As to `CCC(C)(C)NC(=O)c1cc([N+](=O)[O-])ccc1N1CCCCC1`, the B-score entry was “inactive”.

As for `Cc1nc2ccccc2c(=O)n1CCCn1ccnc1`, the B-score was 8.67 (active).

Turning to `CCC(=O)c1ccc(N2CCN(C(=O)c3cc([N+](=O)[O-])ccc3F)CC2)c(F)c1`, the B-score entry is “inactive”.

With `CCN1/C(=C/c2ccc3ccc(C)cc3[n+]2CC)Sc2ccccc21`, the B-score is 7.76 (active).

Regarding `CCCCn1c(N)c(N(CC(C)C)C(=O)c2ccc(-n3c(C)ccc3C)cc2)c(=O)[nH]c1=O`, the B-score result is “inactive”.

Take `Cc1cccn2c(=O)c3cc(C(=O)N4COCC4(C)C)n(C)c3nc12`: the B-score entry was “inactive”.

For `CC(C)CC(COCc1ccc(Cl)cc1)N1CCN(C(=O)c2ccc(C(F)(F)F)cc2)CCC1=O` (stereo not given), the B-score was 6.29 (active).

As to `COc1ccc2oc(C(=O)OCC(=O)N(CC(C)C)c3c(N)n(Cc4ccccc4)c(=O)[nH]c3=O)c(C)c2c1`, the B-score result is “inactive”.

Regarding `C=CCNc1nnc(C)c2ccccc12`, the B-score was 7.04 (active).

In the case of `CC(=O)Oc1ccc(-c2nc3c(C)cccc3c(=O)o2)cc1`, the B-score entry was “inactive”.

Regarding `Cc1cccc(C(=O)Nc2ccccc2N2CCN(c3ccc(F)cc3)CC2)c1`, the B-score entry was “inactive”.

For the molecule `O=C(Nc1ccc2c(c1)OCO2)c1ccc(N2C(=O)c3ccccc3C2=O)cc1`, the B-score result is “inactive”.

As for `CCOC(=O)C1CCN(C(=O)COC(=O)C2CCN(S(=O)(=O)c3ccc4c(c3)OCCO4)CC2)CC1`, the B-score entry was “inactive”.

As for `O=C(O)c1ccc2c(=O)n3c(nc2c1)/C(=C/c1ccc(Cl)c([N+](=O)[O-])c1)CC3`, the B-score entry is “inactive”.

As to `CCCCCC(=O)N1CCN(S(=O)(=O)c2ccc3c(c2)OCCCO3)CC1`, the B-score entry is “inactive”.

With `CCOC(=O)[C@H]1[C@H]2COc3ccc(Cl)cc3[C@@H]2N2C(=O)c3cc(C)ccc3NC(=O)[C@@]12C`, the B-score entry was “inactive”.

With `O=C(c1cc(Cl)cc(Cl)c1)N1CCC(=O)N(C(COCc2ccccc2)Cc2ccccc2)CC1` (stereo not given), the B-score result was “inactive”.

Take `Cc1ccc(NC(=O)c2cnc(SCC(=O)NCC3CCCO3)n(C)c2=O)cc1` (stereo not given): the B-score result is “inactive”.

In the case of `O=C1CCCCC1Sc1ccc(Cl)cc1[N+](=O)[O-]` (stereo not given), the B-score result is “inactive”.

Regarding `COc1ccc(C(=O)C2CCCN(C(=O)c3ccc(OC)o3)C2)c(C)c1` (stereo not given), the B-score entry was “inactive”.

`COc1ccc(-c2ccc3nnc(SCC(=O)Nc4ccc(NC(C)=O)cc4)n3n2)cc1`: the B-score result was “inactive”.

In the case of `OCc1ccc(-c2ccccc2)c(-c2ccccc2)c1`, the B-score result was “inactive”.

For the molecule `COc1ccccc1C1C2=C(COC2=O)Nc2cc3c(cc21)OCO3` (stereo not given), the B-score entry is “inactive”.

For the origin of these results see PubChem BioAssay AID488977 (Johns Hopkins Ion Channel Center, 2010).
